Rows were chosen to be rich in hits. Some 3.8% of all compounds tested hit in one or more screens of this group.
Pemphigus Ab inh – inhibitors of pemphigus antibody binding to DSG3, primary screen, biochemical, bead-based, flow cytometry, scFv-GFP. hit rate 0.48% among 310,000. binding (percent of control), % at 10 µM. DSG3-coupled beads, scFv-anti-DSG3-GFP binding; hits give low values. AID 588358, 2011. Desmoglein-3 (Homo sapiens), P32926;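 active = binding more than 3 SD below its plate's average and above zero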;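 also: hits lower antibody fragment binding to DSG3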
PAFAH1B2 inh – PAFAH1B2 enzyme inhibitors, primary screen, biochemical, fluorescence polarization, human; Platelet-activating factor acetylhydrolase IB subunit alpha2 (Homo sapiens), P68402; recombinant PAFAH1B2, FP-rhodamine activity probe; inhibition, % at 3.39 µM; hit rate 1.2% among 340,000; AID 492953, 2010;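 active = inhibition above the mean of all tested compounds plus 3 SD, cut at about 24% in these data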;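 also: 0% = enzyme with DMSO and 100% = wells lacking PAFAH1B2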
pPAFAH FP inh – pPAFAH enzyme inhibitors, primary screen, biochemical, fluorescence polarization, human. Platelet-activating factor acetylhydrolase (Homo sapiens), Q13093. hit rate 1.5% among 330,000. recombinant pPAFAH, FP-rhodamine probe fluorescence polarization. inhibition, % at 3.39 µM;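 active = inhibition above the mean inhibition across the screen plus 3 SD, cut at about 25% in these data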;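 also: inhibitors block binding of the rhodamine activity-based probe so polarization drops; 0% = enzyme with DMSO and 100% = wells lacking pPAFAH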
Target sequence (Q13093 whole entry, looked up): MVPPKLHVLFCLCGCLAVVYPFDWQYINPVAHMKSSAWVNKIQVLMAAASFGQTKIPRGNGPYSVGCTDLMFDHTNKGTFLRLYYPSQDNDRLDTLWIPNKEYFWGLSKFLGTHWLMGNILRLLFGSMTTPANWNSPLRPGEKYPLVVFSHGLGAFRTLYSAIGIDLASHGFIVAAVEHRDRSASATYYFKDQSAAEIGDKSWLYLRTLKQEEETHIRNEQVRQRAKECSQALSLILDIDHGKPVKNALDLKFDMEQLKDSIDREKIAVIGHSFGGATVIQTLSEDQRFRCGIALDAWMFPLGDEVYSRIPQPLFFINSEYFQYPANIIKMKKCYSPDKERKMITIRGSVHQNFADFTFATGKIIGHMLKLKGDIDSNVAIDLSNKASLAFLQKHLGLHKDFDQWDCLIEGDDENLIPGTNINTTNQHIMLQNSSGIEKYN
PfM18AAP inh-1 – PfM18AAP inhibitors, malaria aminopeptidase, primary screen, biochemical, QFRET, recombinant enzyme. M18 aspartyl aminopeptidase (Plasmodium falciparum 3D7). H-Glu-NHMec fluorogenic cleavage. inhibition, % at 7.35 µM. hit rate 1.2% among 290,000. AID 1822, 2009;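 active = inhibition above the campaign mean inhibition over all tested compounds plus 3 SD, cut at about 28% in these data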;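 also: 0% = plate median of test compound wells and 100% = 2 mM ZnCl2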
PAFAH2 FP inh – PAFAH2 enzyme inhibitors, primary screen, biochemical, fluorescence polarization, human; Platelet-activating factor acetylhydrolase 2, cytoplasmic (Homo sapiens), Q99487; recombinant PAFAH2, FP-rhodamine activity probe; inhibition, % at 3.39 µM; hit rate 0.99% among 340,000; AID 492956, 2010;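 active = inhibition above the mean over all tested compounds plus 3 SD, cut at about 30% in these data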;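 also: inhibitors block probe labeling of enzyme so polarization drops; 0% = enzyme with DMSO and 100% = wells lacking PAFAH2 protein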
PAFAH1B3 FP inh – PAFAH1B3 enzyme inhibitors, primary screen, biochemical, fluorescence polarization, human; Platelet-activating factor acetylhydrolase IB subunit alpha1 (Homo sapiens), Q15102; recombinant PAFAH1B3, FP-rhodamine probe; inhibition, % at 3.39 µM; hit rate 0.28% among 340,000; AID 492972, 2010;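 active = inhibition above the screen-wide average of all tested compounds plus 3 SD, cut at about 25% in these data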;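 also: 0% = enzyme with DMSO only and 100% = wells lacking PAFAH1B3 protein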
PfM18AAP inh-2 – PfM18AAP inhibitors, malaria aminopeptidase, confirmation, biochemical, QFRET, recombinant enzyme, triplicate; H-Glu-NHMec fluorogenic cleavage; shares compounds with PfM18AAP inh-1; AID 2170, 2009; hit rate 28% among 2,400; inhibition, % at 7.35 µM;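 active = mean inhibition over replicate wells above the hit cutoff set for the earlier primary screen, cut at about 29% in these data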;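 also: 0% = median of test compound wells and 100% = 2 mM ZnCl2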
CTSL1 counter – cathepsin L1 inhibitors, retest, confirmation, counter-screen for PFM18AAP inhibitor project, biochemical, QFRET, triplicate. shares compounds with PfM18AAP inh-1. purified cathepsin L1, Z-Leu-Arg-MCA fluorescence. inhibition, % at 5.96 µM. 2,400 tested, under 10 active;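 active = average inhibition across replicates above the hit cutoff set in the earlier primary screen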;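 also: 0% = median of test compound wells and 100% = Z-Phe-Ala-diazomethylketone 1 µM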
Active calls of the source: *; x = not tested or not shown.

SMILES	Pemphigus Ab inh	PAFAH1B2 inh	pPAFAH FP inh	PfM18AAP inh-1	PAFAH2 FP inh	PAFAH1B3 FP inh	PfM18AAP inh-2	CTSL1 counter
N#Cc1ccc(-c2ccccc2)nc1SCC(=O)c1cc2ccccc2oc1=O	x	-9	7	34*	-23	-11	-19	-1
O=c1c2c([N+](=O)[O-])cc([N+](=O)[O-])cc2sn1Cc1ccccc1	37*	11	9	79*	2	11	72*	2
Cn1c(=O)c2c(nc(NCc3ccccc3)n2C)n(C)c1=O	x	0	5	-6	-11	-1	x	x
COc1ccccc1N1CCN(C(=S)Nc2ccc(S(=O)(=O)N3CCOCC3)cc2)CC1	95	7	-1	32*	3	5	-48	2
CC1CCCCN1C(=O)COC(=O)c1cccc(NS(=O)(=O)c2ccccc2)c1 (centres undefined)	103	10	0	x	5	4	x	x
CN(Cc1nc(-c2cccs2)no1)CC1COCCO1 (centres undefined)	102	6	5	5	-5	0	x	x
Cc1cc(=O)n2[nH]c(N)c(N=Nc3ccccc3)c2n1	101	8	2	41*	3	5	32*	8
COc1ccccc1NS(=O)(=O)c1cc(NC(=O)c2sccc2C)ccc1N1CCCC1	109	-6	-1	56*	-1	1	8	-2
CCC(=O)Nc1ccc(NC(=O)c2cccc3c(Br)cccc23)cc1	98	6	5	45*	-7	11	-30	1
S=c1[nH]nc(Cc2n[nH]c(=S)n2-c2ccccc2)n1-c1ccccc1	103	2	1	35*	4	-2	2	3
COc1ccc([N+](=O)[O-])cc1NC(=O)c1ccc(Br)s1	x	-4	-10	3	-6	-10	x	x
COC(=O)Cc1ccc(O)c(N)c1	100	2	0	54*	3	9	61*	0
CCCC(c1nnnn1Cc1ccc(OC)cc1)N1CCN(C(=O)c2ccco2)CC1 (centres undefined)	114	2	4	7	2	0	x	x
COc1ccc(C(=O)NCc2nnc(SCC(=O)N3CCc4ccccc43)n2CCc2ccccc2)cc1	102	4	1	1	1	-1	x	x
CC(C)(C)c1ccc(C(=O)N2CCN(c3nc4ccccc4o3)CC2)cc1	92	2	5	-7	3	-1	x	x
C/C(=N\Nc1cccc(C(=O)O)c1)c1ccc(Cl)s1	103	9	11	41*	10	10	-46	-1
CCN(CC)c1ccc(N=CN2CCOCC2)cc1	116	2	4	34*	0	-4	-28	0
O=C(c1ccccc1)N1CCN(c2ccc([N+](=O)[O-])c(NCc3cccnc3)c2)CC1	103	4	-4	44*	2	-1	-53	1
COc1ccc(S(=O)(=O)N2CCCCC2)cc1NC(=O)C1CC1(Cl)Cl (centres undefined)	104	x	x	x	x	x	x	x
CCc1cccc(NC(=O)COC(=O)C2COc3ccccc3O2)c1 (centres undefined)	94	x	x	x	x	x	x	x
CCCC(=O)Nn1cnc2c(c1=O)C1(CCCC1)Cc1ccccc1-2	97	9	10	-4	2	11	x	x
Cc1ccc(C2=Nc3ccccc3SC(c3cccc([N+](=O)[O-])c3)C2)cc1 (centres undefined)	95	2	4	33*	4	6	-51	3
COc1ccc2cc(CN(Cc3ccco3)Cc3nnnn3C3CCCCC3)c(=O)[nH]c2c1	100	-1	0	35*	-2	-1	-37	-4
O=C(COc1ccccc1)N/N=C/c1ccc([N+](=O)[O-])o1	95	2	1	39*	1	2	-20	7
Cc1ccc(NC(=S)NCCc2ccccc2)nc1	98	3	2	29*	0	2	x	x
SMILES	Pemphigus Ab inh	PAFAH1B2 inh	pPAFAH FP inh	PfM18AAP inh-1	PAFAH2 FP inh	PAFAH1B3 FP inh	PfM18AAP inh-2	CTSL1 counter
CCN(CCCNC(=O)C1CCN(S(=O)(=O)c2cnc[nH]2)CC1)c1cccc(C)c1	107	3	-1	51*	-14	5	-34	-1
CC(C)(C)c1ccc(OCC(=O)N2CCN(c3ccccn3)CC2)cc1	112	16	16	x	6	5	x	x
S=c1[nH]c(-c2ccccc2)cn1-c1ccccc1	106	6	12	46*	-6	3	35*	-2
Cc1oc2c(c1C(=O)NCc1cccnc1)C(=O)c1ccccc1C2=O	x	x	1	6	x	x	x	x
CCc1c(C)sc(NC(=O)c2noc(C)c2[N+](=O)[O-])c1C#N	88	5	8	37*	9	2	-36	-3
O=C(CCCc1nc2ccccc2s1)NNC(=O)CCN1CCN(Cc2ccccc2)CC1	102	3	12	3	1	2	x	x
CCCCCCOC(=O)CCn1[nH]c(=O)c2ccccc2c1=O	105	3	6	-1	2	-11	x	x
CCOC(=O)Cc1csc(NC(=O)NC2(C(F)(F)F)Oc3cc(Cl)c(Cl)cc3O2)n1	x	5	4	94*	0	4	73*	-3
Cc1c(NC(=O)C(C)OC(=O)c2sc3ccccc3c2Cl)c(=O)n(-c2ccccc2)n1C (centres undefined)	86	1	3	-2	9	6	x	x
Clc1ccc(CNc2ncnc3[nH]ncc23)cc1Cl	89	8	x	x	3	14	x	x
O=C(O)C1OC(Oc2c(-c3ccc(O)c(O)c3)oc3cc(O)cc(O)c3c2=O)C(O)C(O)C1O (centres undefined)	x	x	-2	65*	x	x	43*	4
O=C(NNc1c(Cl)cccc1Cl)c1cccs1	107	4	-1	9	-9	9	x	x
O=c1c(-n2cncn2)c[nH]n1-c1cccc(Cl)n1	83	4	1	67*	3	8	-14	-7
O=C(CNS(=O)(=O)c1ccccc1)NNC(=O)C(Cl)Cl	103	10	2	50*	6	7	27	9
O=C1NC(C2CC3C=CC2C3)Nc2ccccc21 (centres undefined)	100	x	x	x	x	x	x	x
CC(C)N(C(C)C)S(=O)(=O)c1ccc(NN)nc1	86	0	1	38*	2	0	37*	3
O=C1C(C2=NC(c3ccccn3)C3C(=O)N(c4ccccc4)C(=O)C23)=C(O)c2ccccc21 (centres undefined)	98	1	-1	71*	-14	3	-30	2
